Most compounds without a hit are left out; they make up all but 21% or so of the library.
Shiga inhibitor – Shiga toxin inhibition | 9.2% of 290,000 active | Vero cells, Shiga toxin protein synthesis inhibition reporter | inhibition, % at 38.7 µM; in the data active = inhibition mostly above about 28%, no sharp cut-off; inactive = mostly below about 43%
Pf growth 96h – inhibits malaria parasite growth, 96 h | 6.9% of 320,000 active | Potency, µM (series often up to 28.7 µM), usual class: inhibitors | P. falciparum luciferase reporter growth, 96 h | AID 504834
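Delayed-death screen, second-generation endpoint: infected erythrocytes, 2% hematocrit, 0.05% parasitemia final; 96 hours at 37 C, 5% CO2; luciferase detection reagent; luminescence decrease equals reduced growth.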
Cycloheximide cs – affects cycloheximide protein synthesis inhibition readout, counter-screen. cell reporter, cycloheximide protein synthesis inhibition counterscreen. max response, %. 12% of 300,000 active. AID 2314; in the data active = max response mostly above about 13%, no sharp cut-off; inactive = mostly below about 14%; also: read at 38.3 µM for the half of the compounds with a filed dose
Pf growth 48h – inhibits P. falciparum growth in the first generation, 48 h | P. falciparum luciferase growth in erythrocytes, 48 h | Potency, µM (titrated, usually from 28.7 µM), most hits filed as inhibitors | 5.9% of 310,000 active
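In quantitative HTS format, infected erythrocytes bearing luciferase-reporter parasites were treated for a single generation at 37 C. Luminescence after adding detection reagent served as the growth measure.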
SARS PLP yeast – blocks SARS-CoV papain-like protease in a yeast assay | 0.19% of 330,000 active | Potency, µM (doses to about 32.9 µM), most hits filed as activators | S. cerevisiae expressing SARS-CoV PLpro, growth rescue; calls by dose curve; also: nearly all actives have a fitted effect of over 55% in size
NS1 inh – influenza NS1 inhibition; 0.4% of 270,000 active; Potency, µM (top dose mostly 46.1 µM); AID 2326; calls by dose curve; also: actives are rising curves; nearly all actives have a fitted effect of over 50% in size
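OD600 was taken as the measure of yeast growth restored by compound in an NS1-expressing S. cerevisiae strain. Cells had been washed out of glucose medium and diluted 1:100 into galactose -URA medium, pH 6.0.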
Each line names hits and unclear results; the compound was inactive in the other large screens. Unless noted, calls follow the shape of the dose curve; as a rule, active = well fitted inhibition curve with a large enough effect; inconclusive = small, poorly fitted or top-dose-only effect, or another doubt; inactive = no such curve, though single readings can be large or run the other way.

COc1cc(/C=C/c2ccc3cccc([N+](=O)[O-])c3n2)ccc1OCC#N	none
O=C(c1cn(Cc2ccccc2)nc1-c1cccnc1)N1CCN(Cc2ccccc2)CC1	Pf growth 96h inconclusive, Pf growth 48h inconclusive (no result: Shiga inhibitor, Cycloheximide cs, NS1 inh)
CCOc1ccc(CCNC(=O)COC(=O)c2nccnc2N)cc1OCC	none (no result: Shiga inhibitor, Cycloheximide cs, SARS PLP yeast, NS1 inh)
Cc1nn(C2CCOC(C)(C)C2)c2c1C(c1ccc3c(c1)OCO3)SCC(=O)N2 (stereo not drawn)	Pf growth 96h 9.28µM, Pf growth 48h inconclusive
CC(=O)c1ccc(NC(=O)CN2C(=O)COc3ccc(S(=O)(=O)N4CCCC4)cc32)cc1	none
CCOC(=O)c1c(C)oc2c1c(C(c1ccccc1)N1CCOCC1)c(O)c1ccccc12 (stereo not drawn)	Shiga inhibitor 141.5, Pf growth 96h inconclusive, Cycloheximide cs 70.5 (no result: Pf growth 48h)
Cc1ccc(C)c(Cn2c3ccccc3c3cnn(CC(=O)NCc4ccccn4)c(=O)c32)c1	Pf growth 96h 12µM, Pf growth 48h inconclusive
O=C(CN1C(=O)CSC1=O)Nc1ccc(N2CCOCC2)cc1	none (no result: Pf growth 96h)
CCN(c1ccccc1)S(=O)(=O)c1ccc(C(=O)N(CCN(C)C)c2nc3c(F)cc(F)cc3s2)cc1	Pf growth 96h inconclusive
O=C(CN1C(=O)NC2(CCCC2)C1=O)Nc1ccccc1N1CCCCC1	Pf growth 48h inconclusive (no result: Shiga inhibitor, Cycloheximide cs, NS1 inh)
O=C(O)Cn1nc(-c2ccccc2)cc1-c1ccccc1	none
O=C(CN1C(=O)C2C3C=CC(C3)C2C1=O)OCC(=O)c1ccccc1 (stereo not drawn)	Shiga inhibitor 37.4, Cycloheximide cs 21.0
Nc1ccc(Sc2ccc([N+](=O)[O-])cc2)cc1	Pf growth 96h 12µM (no result: NS1 inh)
CCC(C)c1ccccc1N1CC(C(=O)Nc2ccc(N3CCOCC3)cc2)CC1=O (stereo not drawn)	Pf growth 96h inconclusive (no result: Shiga inhibitor, Cycloheximide cs, NS1 inh)
N/C(=N\OC(=O)c1cccc(Br)c1)c1ccc([N+](=O)[O-])cc1	none
COc1ccc(/C=C/C(=O)NC2CCCCC2C)cc1 (stereo not drawn)	Pf growth 96h inconclusive (no result: Shiga inhibitor)
COCCOC(=O)c1c(C)oc2ccc(OS(C)(=O)=O)cc12	Cycloheximide cs 21
CS(=O)(=O)c1ccc(Cl)c(NC(=O)C2CCCN(C(=O)c3ccc(Cl)cc3)C2)c1 (stereo not drawn)	Pf growth 48h inconclusive (no result: Shiga inhibitor, Cycloheximide cs, NS1 inh)
Cc1cc(C)cc(OCC(=O)Nc2ccncc2)c1	Pf growth 96h inconclusive (no result: Shiga inhibitor)
CC(C)(C)NC(=O)C(c1cccs1)N(Cc1cccs1)C(=O)c1ccc(CN2CCOCC2)o1 (stereo not drawn)	none (no result: NS1 inh)
N#C/C(=C\c1cccc([N+](=O)[O-])c1)C(=O)NCc1ccc(Cl)cc1	Pf growth 96h inconclusive, Pf growth 48h inconclusive (no result: NS1 inh)
CN1CCCC(C(=O)c2ccc(-c3ccccc3)cc2)C1 (stereo not drawn)	Shiga inhibitor 34, Pf growth 96h inconclusive, Cycloheximide cs 23, Pf growth 48h inconclusive
CSc1ccccc1C(=O)N1CCN(c2ncccn2)CC1	none (no result: NS1 inh)
Cc1cc(C(=O)CSc2ncnc3ccccc23)c(C)n1C1CC1	Pf growth 96h inconclusive, Pf growth 48h inconclusive (no result: Shiga inhibitor, Cycloheximide cs, NS1 inh)
N#C/C(=C\c1cccc([N+](=O)[O-])c1)C(=O)NCc1cccnc1	Pf growth 96h 6.6µM
CCOc1ncccc1C(=O)N1CCN(S(=O)(=O)c2ccc3c(c2)OCCO3)CC1	Pf growth 96h inconclusive, Pf growth 48h inconclusive (no result: Shiga inhibitor, Cycloheximide cs, NS1 inh)
COc1cccc(C(=O)Nc2ccc3[nH]ncc3c2)c1OC	Shiga inhibitor 71, Cycloheximide cs 32
CCCNC(=O)c1ccccc1NC(=O)COc1ccc(OC)cc1	none (no result: Pf growth 48h)
COc1ccc(C(=O)n2cnnc2N)cc1	none
CNC(=O)C1(C(F)(F)F)C/C(=C\Cc2ccccc2)CCCO1 (stereo not drawn)	none (no result: Pf growth 96h, Pf growth 48h, SARS PLP yeast, NS1 inh)
Cc1ccnc2c1ccc1c(C)ccnc12	Pf growth 96h 4.7µM, Pf growth 48h 2.6µM (no result: Shiga inhibitor, Cycloheximide cs, NS1 inh)
COC(=O)C1=C(c2cccc(C#N)c2)C[C@@H]2CC[C@H]1N2C(=O)N1CCc2cc(OC)c(OC)cc2C1	Pf growth 96h inconclusive, Pf growth 48h inconclusive (no result: Shiga inhibitor, Cycloheximide cs, NS1 inh)
Cc1cccc(OCCn2c(=O)n(C)c3ccccc32)c1	Shiga inhibitor 115.1, Pf growth 96h inconclusive, Cycloheximide cs 66.6 (no result: Pf growth 48h)
COc1ccc(NC(=O)CCNS(=O)(=O)c2cccc3nonc23)cc1	none
CC(C)C1C(=O)N(S(C)(=O)=O)[C@H]2CCN(C(=O)/C=C/CN3CCCCC3)[C@@H]12 (stereo partly drawn)	none (no result: Pf growth 96h, Pf growth 48h, SARS PLP yeast, NS1 inh)
CC(C)N(Cc1nccn1C)C(=O)CC1C(=O)NCCN1Cc1ccc(F)c(F)c1 (stereo not drawn)	none
CC1Oc2ccccc2N(CC(=O)N2CCCC2)C1=O (stereo not drawn)	Pf growth 96h 4.7µM
CCN(CC)c1ccc(/C=C(\C#N)C(=O)NCc2ccccc2)cc1	Pf growth 48h inconclusive
CC(=O)NC(CCS(C)(=O)=O)C(=O)Nc1ccc2c(c1)OCCO2 (stereo not drawn)	Shiga inhibitor 42, Pf growth 96h inconclusive
CCCC(=O)c1ccc(N2CCCCCC2)c(F)c1	Shiga inhibitor 68.0, Cycloheximide cs 39.9
CCC(=O)n1nc(-c2ccco2)nc1SCc1ccccc1	Shiga inhibitor 31.6, Cycloheximide cs 35.2
COc1ccc(C(=O)/C=C2/C(=O)Nc3ccccc32)cc1	Shiga inhibitor 58, Cycloheximide cs 21
COc1ccc(-n2ncc3c(N4CCN(Cc5ccccc5)CC4)ncnc32)cc1	Pf growth 96h inconclusive (no result: NS1 inh)
O=C(c1ccccc1)c1ccc(NCCCn2ccnc2)c([N+](=O)[O-])c1	Pf growth 96h 12µM, Pf growth 48h inconclusive
COCCCn1c(SCC(=O)Nc2ccc3c(c2)OCCO3)nnc1-c1ccoc1C	Shiga inhibitor 76, Cycloheximide cs 27
CCOc1ccc(N(CC(=O)N2CC=C(c3ccccc3)CC2)S(=O)(=O)c2c(C)noc2C)cc1	none (no result: Pf growth 48h)
O=c1[nH]c(-[n+]2ccccc2)c(/C=N/N=C(\[O-])c2ccccc2)s1	Shiga inhibitor 41, Cycloheximide cs 19
CN1CC(C(=O)c2ccccc2)C(C(=O)c2ccccc2)C1 (stereo not drawn)	Shiga inhibitor 112, Cycloheximide cs 55
CCCC(=O)c1ccc(N2CCCCC2)c(F)c1	Shiga inhibitor 94.2, Cycloheximide cs 46.9
O=C(CC1C(=O)NCCN1Cc1ccc(F)cc1)NCCOc1cccnc1 (stereo not drawn)	Pf growth 96h inconclusive
CC(=O)C1=NN(c2ccccc2)C(c2cccs2)N1c1ccccc1 (stereo not drawn)	Pf growth 96h 4.7µM (no result: Pf growth 48h)
Cc1ccc(C(NC(=O)N2CCCC2)C(Cl)Cl)cc1F (stereo not drawn)	Pf growth 96h inconclusive, Pf growth 48h inconclusive (no result: NS1 inh)
COC(=O)C1=C(c2cccc(C#N)c2)C[C@@H]2CC[C@H]1N2C(=O)NCc1cc(C)oc1C(F)(F)F	Pf growth 96h inconclusive, Pf growth 48h 12µM (no result: Shiga inhibitor, Cycloheximide cs, NS1 inh)
CN1CCN(C(=O)NCC23CC4CC(CC(C4)C2)C3)CC1	none
COc1ccc2nc(/N=C(\N)NC(=O)C(C)(C)C)nc(C)c2c1	Shiga inhibitor 42, Cycloheximide cs 30, Pf growth 48h inconclusive

Screens deposited in PubChem BioAssay by National Center for Advancing Translational Sciences (NCATS).
